In PubChem BioAssay (EPA / NIEHS):
Active and inactive are the calls of the source. Rule for the calls: active = hit-call score of the fitted dose curve at least 0.9, where 1 is the maximum; inactive = score below 0.9.

Test: ATG_SREBP_CIS: Attagene CIS-FACTORIAL HepG2 Assay for human Sterol Regulatory Element Binding (SREBP) (AID 2282962)
Settings: HepG2 Attagene cis-factorial SREBP reporter, mRNA; actives raise or lower the signal
Description: ATG_CIS is a cell-based, multiplexed-readout assay that uses HepG2, a human liver cell line, with measurements taken at 24 hours after chemical dosing in a 24-well plate.ATG_SREBP_CIS is one of 52 assay component(s) measured or calculated from the ATG_CIS assay. It is designed to make measurements of mRNA induction, a form of inducible reporter, as detected with fluorescence intensity signals by Reverse transcription polymerase chain reaction (RT-PCR) and Capillary electrophoresis technology.Data from the assay component ATG_SREBP_CIS was analyzed into 1 assay endpoint. This assay endpoint, ATG_SREBP_CIS, was analyzed with bidirectional fitting relative to DMSO as the negative control and baseline of activity. Using a type of inducible reporter, measures of mRNA for gain or loss-of-signal activity can be used to understand the reporter gene at the transcription factor-level as they relate to the gene SREBF1. Furthermore, this assay endpoint can be referred to as a primary readout, because this assay has produced multiple assay endpoints where this one serves a reporter gene function. To generalize the intended target to other relatable targets, this assay endpoint is annotated to the dna binding intended target family, where the subfamily is basic helix-loop-helix leucine zipper.
Human liver HepG2 cells are transiently transfected with multiple reporter transcription units (MRTUs) in 6-well plates using FuGene 6 reagent (Roche; 3 ml FuGene/1 mg DNA). The MRTU constructs are regulated by a cis-regulating element (promoter). […] A major difference between the CIS and TRANS system is that in CIS activities of endogenous TFs are measured, whereas the TRANS assay evaluates changes in activities of exogenous, chimeric NR-Gal4 proteins. […] At the end of 24 hour incubation, total RNA was isolated using TriZol reagent (Invitrogen). The isolated RNA is then reverse-transcribed using oligo(dT) primer and Mo-MLV reverse transcriptase (Invitrogen) with DNAse I (Ambion) treatment for 30 min. The one-tenth of the produced cDNA was amplified by PCR using Taq DNA polymerase (Invitrogen) and two reporter sequence-specific primers. The PCR products were fluorescently labeled by primer extension with 6-arboxyfluorescein (6-FAM) 5'-labeled reporter sequence-specific primer (2 min at 95 C, 20 s at 68 C and 10 min at 72 C) and these products were digested with 5U of HpaI (New England Biolabs) for 2h at 37 C. The fragments were purified using Qiaquick PCR columns (Qiagen), analyzed on an ABI 3130xL genetic analyzer (Applied Biosystems) with peak positions identified by using a set of X-rhodamine (ROX)-labeled MapMarker1000 molecular weight standards (BioVentures). The raw capillary electrophoresis data was processed using Attagraph software (Attagene).
In the case of `Clc1cc(Cl)c(Cl)cc1Cl`, the outcome is reported as “inactive”.
With `CC=Cc1ccc(O)c(OC)c1` the outcome was “inactive”.
For `OC[C@@H](O)[C@@H](O)[C@H](O)[C@H](O)CO`, the outcome was “inactive”.
With `Nc1ccccc1N` the outcome was “inactive”.
In the case of `CNC(=O)[C@H]1O[C@@H](n2cnc3c(NCc4cc(Cl)ccc4OCc4cc(C)no4)ncnc32)[C@H](O)[C@@H]1N`, the outcome is reported as “inactive”.
For `Cc1oc(-c2ccccc2)nc1CCOc1cccc2c1ccn2CCC(=O)O`, the AC50 was 26.8 µM (active).
In the case of `CCNc1cccc(C)c1`, the outcome is reported as “inactive”.
For `COCCOCCOC`, the outcome was “inactive”.
In the case of `CC(C)(C)c1cc(O)c(C(C)(C)C)cc1O`, the AC50 is reported as 7.79 µM (active).
For `CCCCN(CCCC)CCCC`, the outcome was “inactive”.
In the case of `Cc1cccc(C)c1O`, the outcome is reported as “inactive”.
In the case of `Oc1ccc2ccccc2c1N=Nc1ccccc1`, the outcome is reported as “inactive”.
With `CC1(C)CC(N=C=O)CC(C)(CN=C=O)C1` (stereo not given) the outcome was “inactive”.
For `CC1(C)NC(=O)NC1=O`, the outcome was “inactive”.
With `CCCCCCC(=O)OCC` the outcome was “inactive”.
In the case of `CN1CCN(Cc2cc(-c3ccc4[nH]c(=O)oc4c3)co2)[C@@H](c2ccc(F)cc2)C1`, the AC50 is reported as 33 µM (active).
In the case of `C1CCC(SSC2CCCCC2)CC1`, the AC50 is reported as 100 µM (active).
In the case of `CC1=C(/C=C/C(C)=C/C=C/C(C)=C/CO)C(C)(C)CCC1`, the outcome is reported as “inactive”.
With `COc1ccc2c(c1)c(CC(=O)O)c(C)n2C(=O)c1ccc(Cl)cc1` the outcome was “inactive”.
For `CCCc1cc(=O)[nH]c(=S)[nH]1`, the outcome was “inactive”.
For `Cc1ccc(C)c(C)c1`, the outcome was “inactive”.
For `c1cc(-c2ccncc2)ccn1`, the outcome was “inactive”.
In the case of `Cc1cccc([N+](=O)[O-])c1C`, the outcome is reported as “inactive”.
With `COc1cc(C=O)ccc1O` the outcome was “inactive”.
In the case of `CC(=O)Oc1ccccc1C(=O)O`, the outcome is reported as “inactive”.
In the case of `O=C(N[C@@H](Cc1ccccc1)[C@@H](O)C(=O)N1C[C@@H](O)[C@@H](O)C1)c1cc2cc(Cl)ccc2[nH]1`, the outcome is reported as “inactive”.
In the case of `Cc1nc(-c2ccc3c(c2)CCN(CCC2CCC(NC(=O)/C=C/c4ccc(F)cc4)CC2)CC3)no1` (stereo not given), the outcome is reported as “inactive”.
For `Cc1c(C(=O)O)c(O)cc2c1C(=O)c1c(O)c([C@@H]3O[C@H](CO)[C@@H](O)[C@H](O)[C@H]3O)c(O)c(O)c1C2=O`, the outcome was “inactive”.
In the case of `O=c1[nH]cc(F)c(=O)[nH]1`, the AC50 is reported as 18.3 µM (active).
In the case of `Nc1ccc2c(c1)C(=O)c1ccccc1C2=O`, the outcome is reported as “inactive”.
For `CC(C)c1ccc(C(=O)N=C(N)N)cc1S(C)(=O)=O`, the outcome was “inactive”.
In the case of `Oc1ccc2c(c1)OC[C@@H](N1CCC(O)(c3ccc(F)cc3)CC1)[C@H]2O`, the outcome is reported as “inactive”.
For `CC(=O)OC/C=C(\C)CCC=C(C)C`, the outcome was “inactive”.
In the case of `CCCCCCCC=O`, the outcome is reported as “inactive”.
For `CCCCOC(=O)CCCCCCCCC(=O)OCCCC`, the outcome was “inactive”.
With `COc1cc(S(=O)(=O)O)c(C)cc1N=Nc1c(O)ccc2cc(S(=O)(=O)O)ccc12` the outcome was “inactive”.
For `NC(=O)Cn1c(=O)cc(CCN2CCN(c3nccc4sccc34)CC2)c2ccc(F)cc21`, the AC50 was 18.4 µM (active).
With `COc1cccc2c1C(=O)c1c(O)c3c(c(O)c1C2=O)C[C@@](O)(C(=O)CO)C[C@@H]3O[C@H]1C[C@H](N)[C@H](O)[C@H](C)O1` the AC50 was 0.909 µM (active).
In the case of `CCCCCCOCCO`, the outcome is reported as “inactive”.
For `Nc1nc(N)c2nc(CNc3ccc(C(=O)N[C@@H](CCC(=O)O)C(=O)O)cc3)cnc2n1`, the outcome was “inactive”.
